# Compound activity from PubChem BioAssay.
# ROMK primary: human ROMK K+ channel modulation, primary screen; P48048; Tet-inducible ROMK, thallium flux fluorescence; actives lie on both sides; B-score at 10 µM; 130,000 tested, 2% active; AID 1918;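 active = signal ratio slope over the read window, or its plate-corrected B-score, at least 3 SD from the plate mean, either direction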;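 note: B-score of the F/F0 ratio slope over 7 to 12 s after thallium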
# HCT116 bCat-KO: beta-catenin-lacking colon tumor cell growth suppression. HCT116 beta-catenin knockout viability, CellTiter-Glo, 60 h; hits give low values. viability, % at 10 µM. 140,000 tested, 1.5% active;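 active = viability at or under a set limit, the compound median less 4 SD, cut at about 6% in these data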
# INS promoter inh: TRM-6 insulin promoter activity inhibition; TRM-6 cells (human fetal islet line), insulin promoter-eGFP reporter, imaging; reporter expression induced with tamoxifen; inhibition, % at 2 µM; 130,000 tested, 0.9% active; AID 1273;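 active = inhibition above the mean plus 3 SD, with well images judged a real hit on visual review, cut at about 60% in these data, passing the limit was not always enough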
# HCT116 PTEN-null: suppresses growth of cells with PTEN deletion; AID 827; 140,000 tested, 1.2% active; HCT116 PTEN-null viability, CellTiter-Glo, 60 h; hits give low values; viability, % at 10 µM;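 active = viability at or below a set limit, 4 SD under the median of all tested compounds, cut at about 3.7% in these data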;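 note: PTEN knockout HCT116 line with beta catenin targeted HCT116 as companion control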
# Lmaj promast: Leishmania major promastigote growth inhibition; Leishmania major promastigotes, resazurin fluorescence viability; inhibition, % at 10 µM; 200,000 tested, 9% active; in the data active = inhibition above about 50%;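 note: promastigotes grown with compound for 44 hours at 28 °C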
# p97 inhibitor: inhibitors of human p97 ATPase; P55072; recombinant p97 ATPase, Kinase-Glo ATP luminescence, 3 h; inhibition, % at 8 µM; 220,000 tested, 0.42% active; AID 1481; in the data active = inhibition above about 15%
# Target sequence (P55072 whole entry, looked up): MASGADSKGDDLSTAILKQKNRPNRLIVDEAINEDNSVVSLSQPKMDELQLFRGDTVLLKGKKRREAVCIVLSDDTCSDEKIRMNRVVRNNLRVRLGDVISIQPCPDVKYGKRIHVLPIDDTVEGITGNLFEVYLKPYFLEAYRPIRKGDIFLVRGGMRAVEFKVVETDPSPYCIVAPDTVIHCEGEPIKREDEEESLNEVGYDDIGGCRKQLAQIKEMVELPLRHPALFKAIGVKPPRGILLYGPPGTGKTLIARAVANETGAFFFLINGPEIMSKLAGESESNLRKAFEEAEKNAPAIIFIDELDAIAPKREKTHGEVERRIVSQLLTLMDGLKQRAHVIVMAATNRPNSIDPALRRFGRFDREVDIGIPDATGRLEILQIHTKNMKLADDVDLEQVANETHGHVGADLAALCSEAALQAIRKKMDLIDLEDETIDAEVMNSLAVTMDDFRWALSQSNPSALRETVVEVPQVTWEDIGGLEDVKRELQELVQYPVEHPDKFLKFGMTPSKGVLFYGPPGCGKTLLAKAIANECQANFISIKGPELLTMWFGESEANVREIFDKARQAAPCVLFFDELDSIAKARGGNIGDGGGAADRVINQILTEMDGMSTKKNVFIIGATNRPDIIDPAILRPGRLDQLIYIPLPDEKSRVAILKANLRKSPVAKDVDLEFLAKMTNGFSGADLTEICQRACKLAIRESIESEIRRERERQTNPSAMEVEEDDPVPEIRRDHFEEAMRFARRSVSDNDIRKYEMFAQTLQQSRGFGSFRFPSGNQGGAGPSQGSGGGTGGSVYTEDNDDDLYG
# Numbers stand for hits; - = inactive; . = no result given. A selection: hits, their analogues and other compounds. The true share with any hit is near 10%.
SMILES,ROMK primary,HCT116 bCat-KO,INS promoter inh,HCT116 PTEN-null,Lmaj promast,p97 inhibitor
CCOC(=O)c1ccccc1NC(=O)N[C@@H](C)C(=O)OC,2.3,-,-,-,-,-
CN(C)c1ccc(/C=C/c2ccc3ccccc3[n+]2C)cc1,.,2.1,.,2.0,100,-
Cc1ccccc1NC(=O)C1CC(=O)N(c2ccc3c4c(cccc24)CC3)C1 (centres undefined),.,-,-,-,-,-
O=C(O)c1ccc(-c2nc(-c3ccc(Cl)cc3)cs2)cc1,-,.,-,.,-,-
O=C(/C=C/Sc1ccccc1)c1ccc(Cl)cc1,.,-,-,-,92.0,-
COc1ccc(CC(=O)Nc2nc(-c3cccc([N+](=O)[O-])c3)cs2)cc1,-,-,-,-,62,-
COc1ccc(C2CC(C)=C(C#N)S(=O)(=O)C2C#N)cc1 (centres undefined),-,.,.,.,.,-
CCC(NC(=O)COc1ccc([N+](=O)[O-])cc1)c1ccccc1 (centres undefined),-,.,67,.,-,-
CCCC(=O)Nc1cccc(-c2nc3ccccc3c(=O)o2)c1,-,.,.,.,-,-
CC[n+]1c(C=C2C=C(C)OC(C)=C2)sc2ccccc21,-,.,-,.,100,-
CC(C)c1[nH]nc2c1C(C(C)C)C(C#N)=C(N)O2 (centres undefined),.,-,-,-,68.7,-
CCc1cccc2c(C(=O)COC(=O)/C=C/c3ccc(O)c(OC)c3)c[nH]c12,.,-,-,-,99,-
COc1cccc(C(=O)N2CCN(C(=O)Cc3ccccc3)CC2)c1,-,.,-,.,-,-
Cc1cccc(NC(=O)c2ccccc2NC(=O)CCC(=O)O)c1,-,-,79,-,-,-
O=C(c1ccc(Cl)cc1)c1ccc(OCC(O)CN2CCOCC2)cc1 (centres undefined),-,-,-,-,63,-
COc1ccccc1OCCC(=O)Nc1cccc(S(=O)(=O)N2CCCCC2)c1,-,-,-,-,-,-
O=C(Nc1ccc(N2CCN(C(=O)c3ccc(Cl)cc3)CC2)cc1)c1ccc([N+](=O)[O-])o1,-,.,.,.,100.0,-
O=C(c1ccco1)N1CCN(CCOCCOc2cccc3ccccc23)CC1,-,-,-,-,89.8,-
Clc1ccc(Nc2ccc(NCc3ccccc3)nn2)cc1,-,-,-,-,91.1,-
COc1ccc(Cn2nnnc2C(c2cc3cccc(C)c3[nH]c2=O)N2CCN(C)CC2)cc1 (centres undefined),-,.,-,.,-,-
Cc1cc(C(=O)CSc2nnc(-c3ccco3)o2)c(C)n1CC1COc2ccccc2O1 (centres undefined),-,-,-,-,-,-
CCOc1cc(/C=N\NC(N)=O)cc(Br)c1OC(C)C,-,-,-,-,-,-
O=C(Nc1cnn(C23CC4CC(CC(C4)C2)C3)c1)c1cnn2c(C(F)(F)F)cc(-c3ccco3)nc12,.,-,-,-,82,-
Cc1ccc(CN2CCN(CCCn3cccn3)CC2CCO)cc1 (centres undefined),-,.,.,.,-,-
CNCC(=O)N(CC(C)C)c1c(N)n(CC(C)C)c(=O)[nH]c1=O,-,.,.,.,-,-
SMILES,ROMK primary,HCT116 bCat-KO,INS promoter inh,HCT116 PTEN-null,Lmaj promast,p97 inhibitor
COc1ccccc1-c1nnc(NC(=O)c2ccc(S(=O)(=O)N(C)Cc3ccccc3)cc2)o1,-3.4,-,-,-,97,-
CCN(CC)S(=O)(=O)c1cccc(S(=O)(=O)N2CCCCC2)c1,-,-,.,-,-,-
S=C(NCCCN1CCOCC1)Nc1ccc(Cl)cc1,-,-,-,-,99,-
C/C(=N\NC(=O)c1nn(C)cc1Br)c1cccc(NC(=O)c2ccncc2)c1,-,-,-,-,63,-
OCC1(CCc2ccccc2)CCN(Cc2cccn2-c2cccnc2)CC1,.,.,.,.,61,-
O=C(CCn1c(=S)[nH]c2cc3c(cc2c1=O)OCO3)N1CCN(C2CCCCC2)CC1,.,.,-,.,-,-
CN1CCN(Cc2cccc(Oc3ccccc3)c2)CC1,-,-,-,-,100,-
COc1ccc(N(CC(=O)NC2CCCCC2)S(=O)(=O)c2cccnc2)cc1,.,-,.,-,-,-
Cc1ccc(Cn2nnnc2CN2CCC(O)(c3cccnc3)CC2)cc1,-,.,79,.,53,-
Cc1ccc(-n2ncc3c(SCC(=O)Nc4cc(C)on4)ncnc32)c(C)c1,-,.,-,.,-,-
Cc1ccc2nsnc2c1S(=O)(=O)N(Cc1cc2cccc(C)c2[nH]c1=O)CC1CCCO1 (centres undefined),.,-,-,-,-,-
O=C(c1ccccc1)c1ccc(OCC(O)CN2CCCCC2)cc1 (centres undefined),.,-,-,-,89,-
CCCNC(=O)CSc1nnc(-c2ccco2)n1C,.,-,.,-,-,-
